Among all 220,000 compounds or so, about 830 (0.38%) were called active.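 How the source made its calls: active means compound inhibiting the enzyme by more than half at any dose during confirmatory dose-response retesting; inconclusive means strong single-dose inhibitors picked by rank but not retested; inactive means the rest.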 Not all results are given here. Potency and affinity values are given separately.
The molecules below were run against Leucine aminopeptidase (Plasmodium falciparum (isolate 3D7)) (UniProt Q8IL11) (assay: P. falciparum M17LAP inhibitors, primary screen, biochemical, fluorogenic H-Leu-NHMec substrate, 1536-well (AID 1619;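 further: plate controls were full reaction with DMSO carrier for no effect and no enzyme background for full effect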)). Details: recombinant M17LAP, H-Leu-NHMec fluorogenic kinetic assay; at 30 µM; hits give high values.
Sequence of Leucine aminopeptidase (Plasmodium falciparum (isolate 3D7)) (Q8IL11 whole entry, looked up): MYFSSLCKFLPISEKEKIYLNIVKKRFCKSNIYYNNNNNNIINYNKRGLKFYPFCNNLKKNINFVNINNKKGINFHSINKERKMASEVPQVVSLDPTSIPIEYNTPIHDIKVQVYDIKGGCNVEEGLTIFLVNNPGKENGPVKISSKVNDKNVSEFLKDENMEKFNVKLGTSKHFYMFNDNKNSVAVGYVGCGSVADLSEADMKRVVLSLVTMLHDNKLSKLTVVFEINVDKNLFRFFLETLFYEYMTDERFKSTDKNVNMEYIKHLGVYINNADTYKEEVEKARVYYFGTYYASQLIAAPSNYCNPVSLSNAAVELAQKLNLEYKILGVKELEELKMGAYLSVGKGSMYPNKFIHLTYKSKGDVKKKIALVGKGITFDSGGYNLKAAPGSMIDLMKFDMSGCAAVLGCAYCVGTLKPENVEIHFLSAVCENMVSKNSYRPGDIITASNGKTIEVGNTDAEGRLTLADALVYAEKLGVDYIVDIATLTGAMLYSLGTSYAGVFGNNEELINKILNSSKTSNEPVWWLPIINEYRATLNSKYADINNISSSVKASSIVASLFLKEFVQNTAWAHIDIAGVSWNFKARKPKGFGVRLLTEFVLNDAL

inhibition, inactive:
COc1ccc(Cc2nn3c(-c4ccccc4OC)nnc3s2)cc1 18.6%
CC1=CC(C)(C)n2c(O)c(N=N)c3c(C)c(C)cc1c32 14.8%
Cc1c(C(=O)NCCSCc2ccccc2Cl)cccc1[N+](=O)[O-] 4.93%
CCOc1ccc(NC(=O)Nc2cc(-c3ccccc3)sc2C(=O)OC)cc1 -2.36%
Cc1cc(C)nc(SCC(=O)Nc2ncc3c(n2)CCCC3=O)n1 -1.93%
Cc1nn(C)cc1CN(C)C(=O)c1nn2c(c1Cl)NC(c1cccs1)CC2C(F)(F)F (stereo not given) 11.7%
CC(C)(C)C(=O)N1CCC(O)(CS(=O)(=O)Cc2ccccc2Cl)CC1 13.8%
Cc1ccc(-n2c(SCC(=O)N3CCCc4ccccc43)nnc2-c2cccnc2)c(C)c1 7.68%
Cc1ccc(-n2c(SCC(N)=O)nnc2-c2cccnc2)c(C)c1 1.98%
Cc1cccc(C)c1NC(=S)N1CCC(c2ccccc2)C1 (stereo not given) 2.96%
O=c1nc(-c2ccccc2)c2cc(Cl)ccc2[nH]1 3.02%
COc1ccc(/C=C2\CCCC3C2=NN(C(=O)c2scnc2C)C3c2ccc(OC)c(OC)c2)cc1OC (stereo not given) -6.36%
Cc1[nH]nc2ncc(C(=O)c3cc(F)ccc3O)cc12 9.66%
Nc1nc2ncc(C(=O)c3cc(F)ccc3O)cc2s1 12.6%
CS(=O)(=O)Nc1nnc(Cc2ccccc2)s1 9.67%
CCCn1c(NCc2cccc(OC)c2O)nc2ccccc21 -4.67%
COc1cc(/C=N/n2c(C)n[nH]c2=S)ccc1OCc1ccc(F)cc1 -2.61%
CC(C)(C)OC(=O)N1CCCC1C(=O)O (stereo not given) -3.69%
O=C(Cn1cnc2ccccc2c1=O)c1c[nH]c2ccccc12 11.6%
CC(=O)Nc1ccc2oc(C)nc2c1 0.35%
Cc1nc2cc(NC(=O)Nc3ccc(Br)cc3)ccc2o1 -1.6%
Cc1ccc(NC(=O)Nc2cccs2)cc1 22.4%
CCc1ccc(NC(=O)Nc2cccs2)cc1 38.6%
CCOc1ccc(NC(=O)c2ccc3nccnc3c2)cc1 -3.72%
COc1ccc(NC(=O)Nc2ccc3nccnc3c2)cc1 37.8%
CCn1c(=O)c(C(=O)NCc2cccnc2)c(O)c2ccccc21 2%
CS(=O)(=O)N1N=C(c2ccco2)CC1c1ccccc1Cl (stereo not given) 5.77%
CN(C(=O)CSc1nc(-c2ccccc2)c(-c2ccccc2)o1)C1CCS(=O)(=O)C1 (stereo not given) 5.76%
NC(=O)c1c(-c2ccc(Cl)cc2Cl)csc1NC(=O)Cc1ccccc1 6.81%
CC(=O)Nc1ccc(NC(=O)CSc2nnc(-c3ccccc3)n2Cc2ccc3c(c2)OCO3)cc1 5.97%
COC(=O)c1[nH]c2c(c1C)C(=O)CCC2 6.36%
CCN1C(=O)/C(=C2\C=Cc3cc(C)ccc3N2CC)OC1=S 1.65%
CCOc1cc(/C=C2\C(=O)N(CCC#N)N=C2C)ccc1OCC(N)=O 4.75%
CC1=NN(Cc2ccccc2)C(=O)/C1=C\c1ccc(N(C)C)cc1 3.83%
CC1=C(C(=O)OC(C)C)C(c2cn(-c3ccccc3)nc2-c2cccs2)NC(=O)N1 (stereo not given) 2.02%
COc1ccccc1C(=O)N1CCN(Cc2nc3cc([N+](=O)[O-])ccc3n2C)CC1 6.22%
COc1cccc(NS(=O)(=O)c2cc(C)sc2C)c1 11.3%
Cc1cc(S(=O)(=O)Nc2cccc(Cl)c2)c(C)s1 4.03%
CC(=O)Nc1ccc(C2=NN(C)C(=NCc3ccccc3)SC2)cc1 -2.31%
N=c1n(Cc2ccc(Cl)cc2)c2ccccc2n1CC(O)COc1ccccc1 (stereo not given) 6.49%
Cc1c(Cl)cccc1NS(=O)(=O)c1ccc2c(c1)C1C=CCC1C(c1ccc(C(=O)O)cc1)N2 (stereo not given) 47.6%
COc1ccc(C(=O)N/N=C(\C)c2ccc3c(c2)C2C=CCC2C(c2ccccc2)N3)cc1 (stereo not given) 20.2%
COc1ccc(N2C(=O)C3CCCN3C2c2ccc(C)cc2)cc1Cl (stereo not given) -8.88%
CSCCC(NS(=O)(=O)c1ccc2ccccc2c1)C(=O)O (stereo not given) 12.2%
CSCCC(NS(=O)(=O)c1ccc(Cl)c(Cl)c1)C(=O)O (stereo not given) -4.93%
O=C(NCCn1cc(SCc2ccc(F)cc2)c2ccccc21)c1ccccc1F 12.4%
O=C(O)c1cccc(Cn2c(Cl)c(/C=N/NC(=O)c3cc4ccccc4cc3O)sc2=O)c1 -0.68%
COC(=O)c1cccc(Cn2c(Cl)c(/C=N/NC(=O)c3ccccc3Cl)sc2=O)c1 13.4%
O=C(O)c1cccc(Cn2c(Cl)c(/C=N/NC(=O)c3ccccc3O)sc2=O)c1 35.2%
COc1ccc(C(=O)N/N=C/c2sc(=O)n(Cc3cccc(C(=O)O)c3)c2Cl)cc1 43.6%
O=C(O)c1cccc(Cn2c(Cl)c(/C=N/NC(=O)c3ccc(O)cc3)sc2=O)c1 53.6%
O=C(O)c1cccc(Cn2c(Cl)c(/C=N/NC(=O)c3cccc(O)c3)sc2=O)c1 34%
COC(=O)/C(=N/Nc1cccc(C)c1)N1CCCc2ccccc21 1.03%
Oc1ccc(CCc2n[nH]c(=S)n2-c2ccc(F)cc2)cc1 -8.27%
COc1ccc(N2C(=O)CC(Sc3n[nH]c(-c4ccccc4)n3)C2=O)cc1 (stereo not given) 16.4%
CCOC(=O)CN1C(=O)C(Sc2n[nH]c(-c3ccccc3)n2)CCc2ccccc21 (stereo not given) 16.8%
COc1ccc(N2C(=O)CC(Sc3n[nH]c(-c4ccc(C)cc4)n3)C2=O)cc1 (stereo not given) 51.7%
CCOc1ccccc1N1C(=O)CC(Sc2ncccc2C(=O)O)C1=O (stereo not given) 17.5%
COc1cc2ncnc(NCc3ccccc3)c2cc1OC 14.9%
O=S(=O)(c1cccs1)N1CN(Cc2ccccc2)c2nc3ccccc3nc21 -4.62%
CCC(=O)NCc1csc(-c2cccs2)n1 -3.47%
O=C(NCCN1CCOCC1)NC1(C(F)(F)F)Oc2ccc(Cl)cc2O1 (stereo not given) 28.4%
O=C(Nc1cc(N2CCOCC2)ncn1)NC1(C(F)(F)F)Oc2ccccc2O1 5.1%
Cn1nc(C(F)(F)F)c(-c2ccc(F)cc2)c1NC(=O)c1cccnc1 -2.14%
COc1ccc(/C=C2\NC(=O)C(C=NCc3ccccc3)=C2O)cc1 0.26%
COc1ccc(-c2nnc(SCC(=O)NCCc3ccccc3)o2)cc1 -10.2%
Cn1cnnc1SCC(=O)OCN1C(=O)c2ccccc2C1=O 3.47%
Cc1ccc(C(=O)CSc2nc(C)cc(=O)[nH]2)cc1 9.23%
CC(=O)Nc1ccc(NC(=O)CSc2ccc(C)cc2)cc1 -3.31%
Cc1ccc(C(=O)CSc2nnc(C)s2)cc1 -0.76%
CCc1ccc(C(=O)CSc2nc3ccccc3c(=O)[nH]2)cc1 -2.74%
Cc1ccc(NC(=O)CSc2nnc(CCC(=O)O)c(=O)[nH]2)cc1 13.7%
Cc1cc(C)nc(SCC(=O)OCN2C(=O)c3ccccc3C2=O)n1 8.29%
CCCn1c(SCC(=O)c2ccc(CC)cc2)n[nH]c1=O 26.6%
CCOC(=O)C[N+](C)(C)CCOC1CC2CCC1(C)C2(C)C (stereo not given) 3.08%
O=C(c1cnn2c(C(F)(F)F)cc(-c3ccc4c(c3)OCO4)nc12)N1CCCCC1 6.7%
O=C(NCCC1=CCCCC1)C1CCN(C(=O)Cc2ccccc2)CC1 6.09%
O=C(CSc1n[nH]c(-c2cccs2)n1)N1CCCc2ccccc21 1.29%
Fc1ccc(CNc2nc3ccccc3n3cnnc23)cc1 -2.38%
CCOC(=O)C1CN(S(=O)(=O)c2ccccc2)CCN1S(=O)(=O)c1ccccc1 (stereo not given) -13.2%
CCCCCn1c(CNC(=O)COC)nc2ccccc21 -1.06%
CN(CC(=O)Nc1ccc(N2CCOCC2)cc1)CC(=O)Nc1cccc(C#N)c1 17.1%
CC(C)(C)c1ccc(C(=O)CSc2n[nH]c(=O)[nH]c2=O)cc1 -4.96%
CC(C)Oc1ccc(C(CC(=O)O)NC(=O)C(Sc2ccccc2)c2ccccc2)cc1 (stereo not given) 19.5%
Cc1ccc(C(=O)CSc2n[nH]c(C)n2)cc1 46.4%
CC(C)Oc1ccc(C(CC(=O)O)NC(=O)C2CCCCC2)cc1 (stereo not given) 4.14%
Cc1nc(SCC(=O)c2ccc(F)cc2)n[nH]1 19.2%
CC(C)(C)c1ccc(C(=O)CSc2nc3ccccc3c(=O)[nH]2)cc1 9.78%
O=C(CCC(=O)Nc1ccccc1)NNC(=O)c1ccccc1Cl -1.79%
CCCN1Cc2cccc(C(=O)Nc3ccc(C)cc3)c2C1=O -1.02%
COCCNC(=S)N1CCC(Cc2ccccc2)CC1 1.83%
CC(=O)Nc1ccc(Sc2ccccc2C(=O)O)cc1 6.89%
CCOC(=O)C1CCCN(C(=O)c2cc(Nc3ccc(OC)cc3OC)nc3ccccc23)C1 (stereo not given) -1.02%
O=C(NCCc1ccc(S(=O)(=O)N2CCCC2)cc1)c1cccs1 22.4%
O=C(CSc1nnc(CNC(=O)c2ccco2)o1)Nc1ccccc1 21.5%

— PubChem BioAssay AID1619 (SRMLSC, 2009)
